Compounds with a hit are over-represented: about 4.2% of the library has one in this group of screens.
DAX1 inh – inhibitors of DAX1 repression of SF-1 activated StAR promoter; HEK293T StAR-luciferase reporter, SF-1/DAX-1 repression relief; inhibition, % at 6.8 µM; hit rate 1.1% among 370,000;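 active = inhibition above the mean over all tested compounds plus 3 SD, cut at about 3.6% in these data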;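 also: 0% = DAX-1 cells with DMSO and 100% = cells lacking DAX-1 with DMSO; higher inhibition means more luminescence from relief of DAX-1 repression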
ssDAF12 agonist – activators of S. stercoralis DAF-12 nuclear receptor. activation, % at 6.8 µM. hit rate 1% among 370,000. HEK293 ssDAF-12/GRIP1 lit1-tk-luc reporter, luminescence; % of 3 µM dafachronic acid response;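 active = activation above the mean over all tested compounds plus 3 SD, cut at about 0.9% in these data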;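 also: 0% = DMSO-only wells and 100% = 3 µM delta7-dafachronic acid wells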
hcDAF-12 act – H. contortus DAF-12 activation, primary screen | AID 652067 | HEK293 hcDAF-12 lit1-tk-luc reporter, luminescence; 0% DMSO, 100% Δ7-dafachronic acid | hit rate 1.4% among 370,000 | activation, % at 6.8 µM;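 active = activation above the mean of all tested compounds plus 3 SD, cut at about 5.5% in these data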;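 also: 100% = response to 3 µM Δ7-dafachronic acid high control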
SMARCA2 activ – activators of SMARCA2 function | MG213 cells, MMTV-luciferase reporter, dexamethasone, overnight | activation, % at 9.1 µM | hit rate 1% among 370,000 | AID 652017; in the data active = activation above about 7.8%;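 also: 0% = vehicle wells and 100% = reference activator wells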
hgDAF-12 ag – agonists of H. glycines DAF-12 nuclear receptor | hit rate 1.8% among 370,000 | activation, % at 6.8 µM | HEK293 GAL4-hgDAF12 UAS-luciferase reporter, agonist luminescence; normalized to butyrate control;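 active = activation above a cutoff set at the mean of all screened compounds plus 3 SD, cut at about 10% in these data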;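 also: 0% = DMSO wells and 100% = sodium butyrate wells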
SMARCA2 conf – confirmation of SMARCA2 (BRM) function activators; shares compounds with SMARCA2 activ; MG213 cells, MMTV-luciferase with dexamethasone, luminescence, overnight; MG213 cells expressing E1A, Rb sequestered; DMSO wells 0%, reference activator 100%; activation, % at 9.1 µM; hit rate 30% among 3,500; AID 652260;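 active = activation above its plate's cutoff, the mean activation of tested wells plus 3 SD, cut at about 7.9% in these data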
VP16 Luc act – activates GAL4-VP16 luciferase, flagging SMARCA2 activator hits | hit rate 41% among 3,500 | activation, % at 9.1 µM | HEK293 GAL4-VP16 pG5luc reporter, luciferase luminescence; scaled: DMSO wells 0%, SAHA wells 100% | shares compounds with SMARCA2 activ;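 active = activation above the solvent-only control well mean plus 3 SD, averaged across control plates, cut at about 5.2% in these data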
* = called active by the depositor; . = no result shown.

SMILES | DAX1 inh | ssDAF12 agonist | hcDAF-12 act | SMARCA2 activ | hgDAF-12 ag | SMARCA2 conf | VP16 Luc act
COc1cc(-c2ccc(=O)[nH]n2)ccc1OC(F)F | 2 | -1 | -1 | 8.1* | 0 | 15* | 3
COc1ccccc1C(=O)NC1CCCCN(Cc2ccc(Cl)cc2)C1=O (stereo unspecified) | -1 | -1 | -2 | -2 | -1 | . | .
CCC(=O)N1N=C(c2c(-c3ccccc3)c3cc(Cl)ccc3[nH]c2=O)CC1c1ccco1 (stereo unspecified) | 0 | -2 | -1 | 10* | -1 | -3 | 0
NC(=S)N/N=C/c1cn(-c2ccccc2)nc1-c1cccnc1 | 0 | -1 | -1 | 8.2* | -1 | 0 | 4
Cc1cccc(N2CCN(C(=O)c3ccc4c(=O)[nH]c5c(C(=O)NC6CCCC6)sc(=S)n5c4c3)CC2)c1C | 0 | -1 | 1 | -5 | 7 | . | .
C=CCN1C(=O)[C@@H](CC(=O)N2CCC(c3ccccc3)CC2)[C@]2(C(=O)OCC)CCCCC/C=C/12 | 0 | -1 | -2 | -3 | -3 | . | .
COc1ccc(C2=Nn3c(nnc3-c3ccncc3)SC2)cc1OC | -1 | -2 | -2 | 8.6* | -1 | 3 | 4
COc1cc(C(=O)Nc2ccc3c(c2)OCO3)ccc1OCc1c(C)noc1C | -1 | -2 | -2 | 8.4* | 1 | 6 | 0
CCOC(=O)CSC1=NC(=O)/C(=C\c2ccc(Cl)cc2)S1 | 1 | 1.3* | 2 | 9.3* | 8 | 5 | 4
Cc1[nH]nc2c1C(c1ccoc1)C(C#N)=C(N)O2 (stereo unspecified) | 0 | -1 | 0 | -2 | 2 | . | .
CC(=O)Nc1cccc(NC(=O)CSc2ncc(C(=O)Nc3ccccc3)c(=O)n2C)c1 | 1 | 1 | 3 | 12* | 4 | 28* | 2
COc1ccc(CNS(=O)(=O)c2ccccc2Br)c(OC)c1 | 0 | -1 | 0 | 2 | 1 | . | .
O=C1Cc2c([nH]c3ccc([N+](=O)[O-])cc23)-c2ccccc2N1 | -2 | -2 | -3 | 13* | -1 | 11* | -2
NC(=O)C1CCN(C(=O)CCc2nc3ccccc3c(=O)[nH]2)CC1 | 2 | -1 | 0 | -3 | -2 | . | .
Cc1nc(Cl)c2c(n1)NC(=O)CO2 | 0 | -2 | -1 | 12* | -2 | 0 | 1
O=C(Nc1ccc(F)cc1F)C1CCN(S(=O)(=O)c2cccnc2)CC1 | 0 | -1 | -1 | 8.3* | 0 | 0 | 0
CCc1nc(SCc2cc(Cl)ccc2OC)n[nH]1 | 0 | -2 | -1 | 9.4* | -2 | -1 | 0
CCC(=O)Nc1cccc(-c2nnc(-c3cccc(NC(=O)CC)c3)o2)c1 | -1 | -2 | 0 | 1 | -3 | . | .
Cn1c(SCC(=O)Nc2ccc(S(=O)(=O)Nc3nccs3)cc2)nc2sc3c(c2c1=O)CCCC3 | 2 | -2 | -1 | 11* | 3 | 3 | 1
O=S1(=O)C[C@H](N2CCN(CCO)CC2)[C@@H](COCc2ccccc2)N1 | 1 | -1 | -1 | 8.1* | -2 | -4 | 3
COC(=O)c1cc(-c2ccc(C(C)=O)cc2)c(=O)n2c1CCC2 | 0 | -1 | 2 | 0 | 4 | . | .
Cc1ccc(S(=O)(=O)Nc2c(C)nc3nc(C)[nH]n3c2=O)cc1 | 0 | -1 | 0 | -2 | -4 | . | .
Cc1cc(C)nc(SCC(=O)Nc2ccc(S(=O)(=O)Nc3nccs3)cc2)n1 | 0 | 0 | 1 | -2 | 2 | . | .
C[C@@H]1CN([C@H](C)CO)C(=O)CCCn2cc(nn2)CO[C@H]1CN(C)C(=O)NC1CCCCC1 | 1 | -1 | -1 | -5 | 1 | . | .
[O-][n+]1c2ccccc2c2n1CCN=C2c1ccc(Cl)cc1 | 0 | 0 | 5 | 5 | 4 | . | .

Screens: PubChem, The Scripps Research Institute Molecular Screening Center
